Reference: PubChem BioAssay AID1851 (National Center for Advancing Translational Sciences (NCATS), 2009)
The whole screen tested about 16,000 compounds, of which about 5,100 (32%) were called active. Inconclusive results (about 25%) are left out. Some of the results follow. A number with no mark means an inactive call. Calls follow the shape of the dose curve; as a rule, active = well fitted curve in the direction sought with a large enough effect; inconclusive = small, poorly fitted or top-dose-only effect, or effect the other way; inactive = no such curve, though single readings can be large or run the other way.

Molecular target: Cytochrome P450 3A4 (Homo sapiens) (UniProt P08684)
Sequence (P08684 whole entry, looked up): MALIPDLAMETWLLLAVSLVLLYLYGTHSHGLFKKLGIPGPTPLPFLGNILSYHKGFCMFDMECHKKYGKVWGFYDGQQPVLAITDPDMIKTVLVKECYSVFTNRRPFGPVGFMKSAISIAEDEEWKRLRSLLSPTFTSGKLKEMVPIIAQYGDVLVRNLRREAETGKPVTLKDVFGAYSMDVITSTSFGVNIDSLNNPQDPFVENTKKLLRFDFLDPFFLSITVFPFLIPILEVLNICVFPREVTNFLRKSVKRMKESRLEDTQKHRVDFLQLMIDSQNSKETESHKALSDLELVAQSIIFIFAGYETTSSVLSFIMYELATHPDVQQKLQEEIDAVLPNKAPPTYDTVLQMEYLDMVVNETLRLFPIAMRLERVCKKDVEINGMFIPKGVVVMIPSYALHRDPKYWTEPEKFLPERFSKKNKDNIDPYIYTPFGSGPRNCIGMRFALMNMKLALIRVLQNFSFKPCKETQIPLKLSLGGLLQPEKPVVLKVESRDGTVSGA
Test: Cytochrome panel assay with activity outcomes
Settings: recombinant CYP, pro-luciferin dealkylation, luminescence, p450-cyp3a4; series mostly up to 57.1 µM; activity, negative = inhibition: at the top concentration
% is scaled to controls: 0 for no effect and ±100 for the full control effect.

| Compound | activity, negative = inhibition | AC50 |
| --- | --- | --- |
| CC1CN(C(=O)COc2ncnc3ccccc23)CC(C)O1 (stereo not given) | -15.3% |  |
| O=c1oc(-c2cccs2)nc2ccc(Br)cc12 | -22.2% |  |
| COc1ccccc1-c1cncnc1N(C)Cc1ccco1 |  | 1.26 µM (active) |
| C[N+](C)([O-])CCC=C1c2ccccc2CCc2ccccc21 |  | 1.26 µM (active) |
| CSCCC(NC=C1C(=O)OC(C)(C)OC1=O)C(=O)O (stereo not given) | -1.78% |  |
| CC(=O)NC(Cc1ccc(F)cc1)C(=O)O (stereo not given) | 6.9% |  |
| COC(=O)C1=C(C)NC2=C(C(=O)CCC2)C1c1cn(Cc2ccc(Cl)cc2Cl)nc1-c1ccccc1 (stereo not given) |  | 2.51 µM (active) |
| CC(C)(C)C(=O)[C@H]1[C@H](c2ccccc2)[C@@]2(N=C(c3ccccc3)OC2=O)C2c3ccccc3C=NN21 (stereo not given in full) | -20.3% [at 2.29 µM] |  |
| Cc1ccc(OCC(=O)NC2=NCCS2)cc1 | -22.5% [at 11.4 µM] |  |
| Cc1cccc(NC(=O)c2ccc([N+](=O)[O-])o2)n1 | 1.23% |  |
| Clc1ccccc1-c1nc(N2CCNCC2)c2ccccc2n1 |  | 25.1 µM (active) |
| O=C(Nc1ccc(Cl)cc1C(F)(F)F)c1ccc(Cl)cc1 | -10.5% |  |
| Cn1c(=O)c2[nH]c(-c3ccccc3)nc2n(C)c1=O | -14.6% |  |
| Cc1cccc(CNc2ncncc2-c2ccccc2Cl)c1 |  | 0.2 µM (active) |
| O=C(O)CN(CCOCCOCCN(CC(=O)O)CC(=O)O)CC(=O)O | 6.56% |  |
| COc1ccc(/C=N/NC(N)=S)cc1OC(=O)c1cccc2ccccc12 |  | 2.24 µM (active) |
| O=C(c1csnn1)N1CCC[C@@]2(CCN(Cc3nccs3)C2)C1 |  | 15.8 µM (active) |
| CCC(C)NC(=O)c1c(C)cc(=O)oc1C (stereo not given) | -6.83% |  |
| COc1ccc(NC(=O)OC(C)C)cc1 | -9.73% [at 2.29 µM] |  |
| Cc1noc(C)c1-c1cc(N2CCN(C)CC2)ncn1 | 40.2% |  |
| Cc1ccccc1NC(=O)CSc1nnc(-c2ccccc2)n1-c1ccccc1 |  | 3.55 µM (active) |
| C=C1C=C(Br)C2(OCCCO2)[C@H]2OC12 (stereo not given in full) | -14.7% [at 11.4 µM] |  |
| Cc1ccc(NS(=O)(=O)c2cc(C(=O)N3CCc4ccccc4C3)ccc2Cl)cc1 |  | 1.26 µM (active) |
| O=C(CSc1nnnn1C1CCCC1)Nc1ccc(F)cc1 |  | 14.1 µM (active) |

| Compound | activity, negative = inhibition | AC50 |
| --- | --- | --- |
| COC(=O)C(NC(=O)c1ccc(Cl)cc1)(Nc1nc(C)cs1)C(F)(F)F (stereo not given) |  | 14.1 µM (active) |
| COc1c(Cl)cc(Cl)cc1CNCCNCC(C)O (stereo not given) | 15.3% |  |
| N[C@@H](Cc1[nH]nc2ccccc12)C(=O)O | -7.68% [at 11.4 µM] |  |
| Cc1nc(-c2c(C(F)(F)F)noc2-c2ccc(O)cc2O)cs1 |  | 0.501 µM (active) |
| CN1CCN(C2CC(=O)N(Cc3ccc(N4CCCC4=O)cc3)C2=O)CC1 (stereo not given) | 3.78% |  |
| CC(=O)c1c(N=CN(C)C)nc(C)nc1-c1ccccc1 | -8.85% |  |
| O=C(CS(=O)c1cccc(Cl)c1)Nc1ccccc1Cl (stereo not given) |  | 14.1 µM (active) |
| CCn1nccc1C(=O)Nc1nc2ccccc2n1CCN1CCCCC1 | -23.3% |  |
| COc1ccc(-n2c(=O)c(-c3ccc(F)cc3)nc3cncnc32)cc1 | -30.6% |  |
| C[C@@H](N)[C@@H](C)Cc1ccccc1 | -8.05% [at 11.4 µM] |  |
| CCCOc1ccc(C(=O)NNC(=S)NC(=O)c2cc(-c3ccccc3)nc3ccccc23)cc1 |  | 8.91 µM (active) |
| C=CCn1c(SCC(=O)Nc2c(C)n(C)n(-c3ccccc3)c2=O)nc2sc(C)c(-c3ccccc3)c2c1=O |  | 2.51 µM (active) |
| Cc1ccc(NC(=O)N(Cc2ccco2)C(C)c2ccco2)cc1C (stereo not given) |  | 3.16 µM (active) |
| COc1ccc(-c2cc3ccccc3n2CC(O)CNCCO)cc1 (stereo not given) |  | 15.8 µM (active) |
| CN(C)c1ncc2nc(-c3ccc(F)cc3)c(=O)n(CCC#N)c2n1 | -6.39% |  |
| O=C(Nc1ccc(S(=O)(=O)N2CCCC2)cc1)c1ccc(CN2CCOCC2)cc1 | -3.74% [at 2.29 µM] |  |
| CC[C@@H](CS(=O)(=O)O)[N+](=O)[O-] | -18% [at 11.4 µM] |  |
| Cc1cc(OC(=O)c2ccccc2Br)cc(=O)n1C | -13.2% [at 11.4 µM] |  |
| CCn1c(CNC(=O)COc2ccc(C(C)C)cc2)nnc1SCC(=O)Nc1cc(F)ccc1C |  | 10 µM (active) |
| O=c1c(-c2cc(F)cc(F)c2)nc2cnc(Oc3ccccc3)nc2n1C1CC1 | -14% |  |
| CCOC(=O)c1cnn(-c2nc(-c3ccc(F)cc3)cs2)c1C(F)(F)F | 18.5% |  |
| COc1ccc(NC(=O)C(F)(F)F)cc1OC | 1.85% |  |
| CCc1ccc(N2CC(C(=O)NC3=NCCS3)CC2=O)cc1 (stereo not given) | 3.42% [at 2.29 µM] |  |
| Nc1c(S(N)(=O)=O)cc(S(N)(=O)=O)cc1S(N)(=O)=O | -3.99% [at 11.4 µM] |  |

| Compound | activity, negative = inhibition | AC50 |
| --- | --- | --- |
| COc1ccc(CNC(=O)Nc2cccs2)cc1OC |  | 22.4 µM (active) |
| CCSc1nnc(-c2ccccc2NC(C)=O)c(=O)[nH]1 | 13.7% |  |
| Cc1ccccc1Cn1cc(NC(=O)CSc2nc3c(c(C(F)(F)F)n2)CCc2ccccc2-3)cn1 |  | 5.01 µM (active) |
| COCC(=O)N1CCC2(CC1)CN(c1ccccn1)C2 | 0.699% |  |
| CCn1c2ccccc2c2cc(/C=N/n3cn[nH]c3=S)ccc21 |  | 7.08 µM (active) |
| COc1cc2c3c(c1OC)C1(C=CC(=O)C=C1)CC3N(C(=O)c1ccccc1)CC2 (stereo not given) | 1.64% |  |
| CCCCCCCCC(=O)N/N=C/c1ccccn1 | -18.3% |  |
| C/C(=N\N1CCN(C2c3ccccc3-c3ccccc32)CC1)c1cccnc1 |  | 2.82 µM (active) |
| CCNc1ncc2nc(-c3ccc(F)cc3)c(=O)n(-c3ccccc3)c2n1 | -12.8% |  |
| CCCC(=O)Nc1ccc2nc(SCC(=O)Nc3ccc(N4CCOCC4)c(Cl)c3)sc2c1 |  | 1.41 µM (active) |
| O=C(Cn1c(=O)n(Cc2ccco2)c(=O)c2c3c(sc21)CCCCC3)c1ccccc1 |  | 14.1 µM (active) |
| COC(=O)c1c(-c2ccc3ccccc3c2)csc1NC(=O)Cc1ccc(OC)c(OC)c1 |  | 1.78 µM (active) |
| CN(C)Cc1ccccc1-c1cc(NCc2ccccc2)ncn1 | -27.4% |  |
| CCCCCCCNS(=O)(=O)c1cccc2c(Cl)cccc12 |  | 7.94 µM (active) |
| CS(=O)(=O)Nc1cccc(-c2cncnc2Nc2ccc(F)cc2)c1 |  | 0.316 µM (active) |
| Cc1cc2cccc(C)c2nc1SCC(=O)N(C)c1nc(-c2ccccc2)cs1 | -5.62% |  |
| COc1cccc(OC)c1OCCCCN1CCCC1 | -8.41% |  |
| COC(=O)C(NC(=O)c1ccc(F)cc1)(Nc1ncc(S(=O)(=O)c2ccc([N+](=O)[O-])cc2)s1)C(F)(F)F (stereo not given) |  | 5.01 µM (active) |
| Cc1cc([N+](=O)[O-])ccc1-c1ccc(C2Nc3ccccc3C(=O)N2O)o1 (stereo not given) |  | 7.08 µM (active) |
| CCNc1ncc2nc(C)c(=O)n(C)c2n1 | -19.3% |  |
| CC(=O)Nc1ccc(S(=O)(=O)N=S(C)C)cc1 |  | inactive |
| C[C@@H]1/C=C\CC(=O)OC[C@H](C)C(=O)N[C@@H](C)C(=O)OC1 | -13.1% [at 11.4 µM] |  |
| CC(C)C12CN3CC(C(C)C)(CN(C1)C3c1ccco1)C2=O (stereo not given) | -2.45% [at 2.29 µM] |  |
| COCCn1c(=O)c(-c2cccc(C#N)c2)nc2cnc(Oc3ccc(OC)cc3)nc21 |  | 2.51 µM (active) |

| Compound | activity, negative = inhibition | AC50 |
| --- | --- | --- |
| CCCCCC1=C2CNC(Cc3ccccc3)(C(=O)OC)C=C2C(C)C1=O (stereo not given) |  | 15.8 µM (active) |
| O=C(C1CCN(S(=O)(=O)c2cccc3nsnc23)CC1)N1CCN(c2ccccc2F)CC1 | -3.92% |  |
| O=C(O)CCNc1ccccc1C(=O)O | -9.69% [at 11.4 µM] |  |
| CN(C1CCCCC1)S(=O)(=O)c1ccc(NC(=S)NC(=O)c2cccs2)cc1 |  | 3.98 µM (active) |
| CC(=O)N/N=C/c1cc([N+](=O)[O-])ccc1OCCOc1ccccc1 | 3.61% |  |
| COc1cccc(-c2nc(NCc3ccccc3OC)c3ccccc3n2)c1 |  | 3.98 µM (active) |
| N#Cc1c(-c2ccc3c(c2)OCO3)ccn2nc(-c3cccc(C(F)(F)F)c3)nc12 | 13.4% |  |
| FC(F)(F)c1nc2ccccc2nc1N/N=C/c1ccc(Cl)cc1 |  | 25.1 µM (active) |
| COc1cc(-c2nnc(COC(=O)c3c4c(nc5ccccc35)CCCC4)o2)cc(OC)c1OC |  | 4.47 µM (active) |
| COc1ccc(NC(=O)COC(=O)c2c(-c3ccccc3)noc2C)cc1 |  | 7.08 µM (active) |
| CC(C(=O)NC1CCCC1)N(C(=O)c1snc(C(N)=O)c1N)c1ccc2c(c1)OCCO2 (stereo not given) |  | 3.55 µM (active) |
| CC1=N/C(=C\c2ccc([N+](=O)[O-])cc2)C(=O)N1c1ccc(Br)c(C)c1 |  | 2.82 µM (active) |
| CC(C)NC(=O)N1CC2(CCN(S(=O)(=O)c3ccccc3)CC2)C1 | -13.8% |  |
| CCOC(=O)c1sc(C)c(C(=O)NCC(C)(C)CN(C)C)c1N | 1.08% |  |
| COC(=O)[C@@H]1O[C@@H](SCCN)[C@@H](O)[C@H](O)[C@H]1O | -3.54% [at 11.4 µM] |  |
| N#C/C(=C\Nc1ccccn1)C(=O)C1CC1 | -9.43% [at 11.4 µM] |  |
| C=CC[C@@H]1C=C[C@H](Oc2ccc(C)cc2)[C@H](COC(=O)NCc2cccc3ccccc23)O1 |  | 3.16 µM (active) |
| O=C(Nc1cccc(C(F)(F)F)c1)c1ccc(Cn2cc(Br)cn2)o1 | -0.795% [at 2.29 µM] |  |
| COCCCN1C(=O)C(=O)/C(=C(/O)c2ccc(OC(C)C)c(C)c2)C1c1ccncc1 (stereo not given) | -21.3% |  |
| C=CCNC(=O)/C(=C\C=C\c1ccccc1)NC(=O)c1ccc(OCCCC)cc1 |  | 8.91 µM (active) |
| Cc1c(C(=O)NN2CCOCC2)nn(-c2ccc(Cl)cc2Cl)c1-c1ccc(I)cc1 | -26.3% |  |
| COc1cccc(-c2ccc3ncnc(N4CCN(C)CC4)c3c2)c1 |  | 15.8 µM (active) |
| CO[C@@H]1COC(=O)CC=C[C@@H](C)[C@@H]2C=C[C@@H](O)[C@@H](COC(=O)C/C=C\[C@H]1C)O2 | -26.7% [at 11.4 µM] |  |
